Many of the other results were omitted from the sample, so hits are more common in it than they were.
Cycloheximide cs = Cycloheximide Counterscreen for Small Molecule Inhibitors of Shiga Toxin; 300,000 tested, 12% active; cell reporter, cycloheximide protein synthesis inhibition counterscreen; max response, %; in the data active means max response mostly above about 13%, no sharp cut-off; inactive means mostly below about 14%; further: read at 38.3 µM for the half of the compounds with a filed dose; 0% is about no effect
SARS PLP yeast = qHTS of Yeast-based Assay for SARS-CoV PLP; S. cerevisiae expressing SARS-CoV PLpro, growth rescue; Potency, µM (doses to about 32.9 µM), without a hit: top-dose activity, positive = growth rescue, most hits filed as activators; 330,000 tested, 0.19% active; AID 485353, 2010; calls by dose curve; further: potency means the concentration at half of the fitted maximal effect; 0% is about no effect; nearly all actives have a fitted effect of over 55% in size
AmpC no deterg = qHTS Inhibitors of AmpC Beta-Lactamase (assay without detergent); AmpC nitrocefin hydrolysis, absorbance 480 nm, 0.0001% Triton; Potency, µM (series often up to 57.1 µM), for the others: at the highest dose activity change, negative = inhibition, hits mostly inhibitors; 330,000 tested, 0.52% active; P00811;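 further: potency means the concentration at half of the fitted maximal effect; plate controls were no compound for no effect and no enzyme for full effect; nearly all actives have a fitted effect of over 20% in size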
Target sequence (P00811 whole entry, looked up): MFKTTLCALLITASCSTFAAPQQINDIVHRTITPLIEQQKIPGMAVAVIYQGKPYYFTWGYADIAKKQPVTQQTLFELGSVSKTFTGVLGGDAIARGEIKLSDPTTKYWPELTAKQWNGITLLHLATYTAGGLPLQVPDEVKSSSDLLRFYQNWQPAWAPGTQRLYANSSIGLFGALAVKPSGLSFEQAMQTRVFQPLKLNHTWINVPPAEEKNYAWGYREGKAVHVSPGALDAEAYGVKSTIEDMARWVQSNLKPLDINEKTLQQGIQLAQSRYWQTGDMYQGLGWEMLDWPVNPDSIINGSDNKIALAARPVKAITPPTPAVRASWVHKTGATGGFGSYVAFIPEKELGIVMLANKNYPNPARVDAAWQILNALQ
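20 mM phosphate pH 7.0 + 0.01% (detergent screen) or 0.0001% Triton X-100; 5.3 nM AmpC reagent; cpd preinc 15 min RT; nitrocefin (800 uM stock) to start; A480 q20 s × 4 min; Activity was normalised to no-enzyme and no-compound control wells.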
AMA1 RON2 block = qHTS for Inhibitors of AMA1-RON; Towards Development of Antimalarial Drug Lead: Primary Screen; 360,000 tested, 0.2% active; Potency, µM (series often up to 58.2 µM), for inactives: at the highest dose activity change, negative = inhibition, most hits filed as inhibitors; AlphaScreen AMA1-biotinylated RON2 peptide binding; Plasmodium falciparum AMA1 (3D7) - RON2 peptide interaction;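 further: potency means the concentration at half of the fitted maximal effect; 0% = vehicle wells and -100% = peptide control; nearly all actives have a fitted effect of over 45% in size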
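AMA1 (3D7) with his tag at 25 nM final met compounds first, then biotinylated RON2 peptide at 25 nM; detection used donor plus acceptor beads, 10 µg/mL apiece, read by AlphaScreen after 30 min at room temperature.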
Shiga inhibitor = A qHTS for Small Molecule Inhibitors of Shiga Toxin; Vero cells, Shiga toxin protein synthesis inhibition reporter; inhibition, % at 38.7 µM; 290,000 tested, 9.2% active; in the data active means inhibition mostly above about 28%, no sharp cut-off; inactive means mostly below about 43%; further: 0% is about no effect
AmpC detergent = qHTS Inhibitors of AmpC Beta-Lactamase (assay with detergent); P00811; 370,000 tested, 0.041% active; AmpC hydrolysis of nitrocefin, absorbance 480 nm, 0.01% Triton; AID 485294, 2010; Potency, µM (series often up to 114 µM), for the others: at the top dose activity change, negative = inhibition, actives largely listed as inhibitors;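 further: potency means the concentration at half of the fitted maximal effect; 0% = no-compound wells and -100% = no-enzyme wells; nearly all actives have a fitted effect of over 25% in size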
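20 mM phosphate pH 7.0 + 0.01% (detergent screen) or 0.0001% Triton X-100; 5.3 nM AmpC reagent; cpd preinc 15 min RT; nitrocefin (800 uM stock) to start; A480 q20 s × 4 min; Activity was normalised to no-enzyme and no-compound control wells.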
* marks the source's active call; other numbers are inactive results; ? = inconclusive; · = no result given; [ ] = remark or other dose. Unless noted, the call rests on the fitted dose curve; in most records, active means well fitted curve in the direction sought with a large enough effect; inconclusive means small, poorly fitted or top-dose-only effect, or another doubt; inactive means no such curve, though single readings can be large; an effect the other way counts as inactive or inconclusive.

SMILES | Cycloheximide cs | SARS PLP yeast | AmpC no deterg | AMA1 RON2 block | Shiga inhibitor | AmpC detergent
COc1cc(CC(=O)N(C)CC(=O)Nc2ccc(Cl)c(C(F)(F)F)c2)cc(OC)c1OC | -6 | 3% | 106% | -3% | -7 | -18%
OCC[C@@H]1C[C@H](O)[C@@H](O)[C@@]2(OCc3ccc4ccccc4c32)O1 | · | · | · | 19% | · | ·
O=C(CCC1CCCN(C(=O)COc2ccccc2)C1)N1CCN(c2ccccn2)CC1 (centres undefined) | 0 | -2% | 115% | -5% | -10 | 6%
Cc1c(Cl)cccc1NC(CC(=O)c1ccccc1)C(=O)OCC(=O)c1cccs1 (centres undefined) | 23* | -29% | -19% | -28% | 81* | 6%
COc1cc([N+](=O)[O-])ccc1NC(=O)C[n+]1ccccc1 | -3 | 27% | -15% | -18% | -9 | -10%
COc1cccc(-c2cc3nc(-c4ccccc4)cc(=O)n3[nH]2)c1 | 31 | -1% | -27% | 12% | 34 | 7%
Cc1c(/C=N/NC(=O)c2ccc(O)cc2)c2ccccn2c1C(=O)c1ccc(F)cc1 | 1 | 15% | -56% | -5%[2.32 µM] | 9 | -15%
N=C1C(c2nc3ccccc3c(=O)[nH]2)=C(O)CN1CCc1ccccc1 | 6 | 15% | -31% | 8% | 10 | ?
Cc1cccc2cc(C3CC(c4ccco4)=NN3S(C)(=O)=O)c(Cl)nc12 (centres undefined) | 9 | 0% | 118% | -12% | 21 | -9%
CCCCS(=O)(=O)c1sc2nc3c(cc2c1N)CCCC3 | 2 | -7% | -24% | 6µM* | 79 | ?
O=C(Nc1ccc(N2CCCC2)cc1)c1cccc(Cl)c1 | 25* | -2% | -27% | -5% | 52* | -4%
Fc1ccccc1NC(=S)NCCc1ccccc1 | 39* | 7% | -27% | 12% | 59* | 4%
CNC[C@@H]1OCc2ccccc2-c2ccccc2C(=O)N([C@@H](C)CO)C[C@@H]1C | · | · | · | 13% | · | ·
O=C(Nc1ccc2ncccc2c1)c1cccc(Br)c1 | 39* | -20% | -23% | -2% | 47* | 0%
S=C(NCCc1ccccc1)Nc1ccccc1N1CCOCC1 | 27 | -2% | 3% | -26% | -3 | -8%
CCOc1cccc(C2C(C(=O)c3ccc(C)o3)=C(O)C(=O)N2c2nnc(C)s2)c1 (centres undefined) | · | · | · | 4% | · | ·
O=C(COC(=O)/C=C/c1ccccc1)Nc1ccc2c(c1)OCCO2 | · | 1% | -18% | -1% | · | -1%
COC(=O)CN(C)C(=O)c1ccc(OC)c(OC2CCN(C(C)C)CC2)c1 | 24* | 0% | -11% | -6% | 30* | 7%
O=C(Nc1ccc(F)cc1)Nc1cccc(Br)c1 | · | · | · | 0% | · | ·
CCOc1ccc(NC(=O)CN2C(=O)C3CC=CCC3C2=O)cc1 (centres undefined) | 27* | -2% | -13% | 2% | 62 | ?
Cc1ccc2nc(NC(=O)c3ccc4ncsc4c3)sc2c1 | 33* | -3% | -20% | 0% | 60* | ?
Cc1ccccc1C(=O)c1cccn1CC(=O)NCc1ccc(Cl)cc1 | 15 | 0% | -7% | 3% | 66 | 0%
CC(C)(C)c1cc(NCc2ccccn2)n2ncc(-c3ccccc3)c2n1 | 51* | -6% | -4% | 82% | 97* | 3%
CCc1c(C)nc(SCC(=O)c2ccc(C)c(C)c2)[nH]c1=O | 19* | -3% | -34% | -5% | 44 | ?
O=C(NCCc1ccc(O)cc1)c1ccc(Cl)cc1 | 56* | 5% | 73% | 3% | 70* | -10%
SMILES | Cycloheximide cs | SARS PLP yeast | AmpC no deterg | AMA1 RON2 block | Shiga inhibitor | AmpC detergent
N/C(=N\OC(=O)C1CCCCC1)c1ccncc1 | 11* | 0% | 1% | -11% | 30* | -1%
O=C(CSCc1ccccc1)Nc1nccs1 | 18* | -4% | -28% | 0% | 21 | 7%
Cc1cc(C)c(C(=O)/C=C/c2ccc(C(C)C)cc2)c(=O)[nH]1 | -3 | -8% | -19% | 3% | -10 | 0%
Cc1ccc(CC(=O)NCc2ccc3c(c2)OCO3)cc1 | 22 | · | · | ? | 34 | -3%
Cc1ccc(OCCn2c(C3CC(=O)N(Cc4ccccc4)C3)nc3ccccc32)cc1 (centres undefined) | -7 | -12% | 45µM* | -11% | 14 | ?
C[C@H](C(=O)OCO/N=[N+](\[O-])N1CCCC1)c1cccc2ccccc12 | 14 | · | · | · | 15 | ·
O=C(N/N=C/c1ccccc1C(=O)O)c1ccncc1 | 0 | -14% | -9% | 13% | 7 | 0%
COc1ccc(CNC(=O)c2ccc3ccccc3n2)cc1OC | 2 | -3% | 39% | -1% | 27 | -13%
COc1ccc(NCC(=O)N/N=C(\C)c2cc3ccccc3o2)cc1 | 16* | -4% | 0% | ? | 20 | -9%
S=C(NCc1ccco1)N1CCN(c2nc(-c3ccc(Cl)cc3)cs2)CC1 | 38 | -4% | -43% | -18% | 68 | 1%
C=CCC(CC)C(=O)NC(=O)N1CCCc2ccccc21 (centres undefined) | 7 | 2% | -12% | 1% | 30* | -4%
O=C(Nc1nccs1)C(c1ccccc1)N1CCCC1 (centres undefined) | -2 | 4% | -28% | 23% | 13 | -5%
O=C(NCc1ccco1)c1ccc(Cn2c(=O)c3sccc3n(Cc3cccc(F)c3)c2=O)cc1 | 26* | 0% | -28% | -7% | 22 | ?
S=C(NCc1cccs1)Nc1ccc(Br)cc1Cl | 44* | 22% | -33% | 53% | 81* | -2%
COc1ccccc1OCC(=O)N(Cc1nc(-c2ccccc2)no1)C1CCCCC1 | 15* | -25% | 47% | -4% | 43 | -8%
Cc1ccc(NC(=O)C2CCCO2)cc1[N+](=O)[O-] (centres undefined) | 28* | 15% | -5% | 20% | 31 | -8%
Nc1c(-c2n[nH]c(=S)n2-c2ccc(Cl)cc2Cl)cnn1-c1ccccc1 | 1 | -4% | -25% | 54% | -18 | 6%
O=C(NNc1c2ccccc2nc2ccccc12)c1ccccc1O | 25* | 4% | -51% | -19% | 27 | ?
O=C1c2ccccc2-c2nnc(-c3ccccc3)cc21 | 19* | -6% | -30% | -7% | 72* | -2%
CCC(C)(C)C1CCC(=NNc2nc3ccccc3[nH]2)CC1 (centres undefined) | 36* | 8% | -30% | 85% | 81* | -3%
CN(C)S(=O)(=O)c1ccc2c(c1)nc(CCC(=O)Nc1ccc3c(c1)OCO3)n2C | 9.6* | -13% | -22% | -1% | 48* | -4%
COc1ccc(NC(=O)Nc2nnc(-c3ccccc3F)s2)cc1 | -1 | 0% | -6%[11.4 µM] | 28% | -4 | -11%
C[C@H](CO)N1C[C@H](C)[C@@H](CN(C)S(=O)(=O)c2ccccc2)Oc2ccc(NC(=O)CCC(F)(F)F)cc2C1=O | · | 9% | 136% | 9% | · | ·
NNC(=O)c1cc(C23CC4CC(CC(C4)C2)C3)nc2ccccc12 | -2 | 2% | -40% | 70% | -6 | ?
